{"source": "PubChem BioAssay (NCATS)", "note": "Results filed as inconclusive are left out. Values without a mark were called inactive. Calls come from the whole dose curve; as a rule, active = well fitted curve in the direction sought with a large enough effect; inconclusive = small, poorly fitted or top-dose-only effect, or another doubt; inactive = no such curve, though single readings can be large or run the other way.", "data": [{"target": "Glucagon-like peptide 1 receptor (Homo sapiens) (UniProt P43220)", "sequence (P43220 whole entry, looked up)": "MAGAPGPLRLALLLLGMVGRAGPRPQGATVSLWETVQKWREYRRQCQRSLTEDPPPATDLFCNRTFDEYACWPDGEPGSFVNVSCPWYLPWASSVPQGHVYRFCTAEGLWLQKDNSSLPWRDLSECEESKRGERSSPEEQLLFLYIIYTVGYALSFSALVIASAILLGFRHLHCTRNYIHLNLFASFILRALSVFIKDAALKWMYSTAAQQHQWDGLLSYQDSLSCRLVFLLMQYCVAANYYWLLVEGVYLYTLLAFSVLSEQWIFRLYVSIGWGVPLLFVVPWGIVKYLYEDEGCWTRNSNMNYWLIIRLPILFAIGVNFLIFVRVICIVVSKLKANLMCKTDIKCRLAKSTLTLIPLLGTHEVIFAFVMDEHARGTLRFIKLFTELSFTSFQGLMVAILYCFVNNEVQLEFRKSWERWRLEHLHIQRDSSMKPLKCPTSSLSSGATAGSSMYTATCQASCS", "assay": "qHTS of GLP-1 Receptor Agonists: LOPAC Validation (AID 624148);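 note: luminescence from a luciferase reporter switched on by cAMP; 0% is about no effect; higher luminescence signal means agonism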", "settings": "GLP-1R agonist cell assay; series mostly up to 46.1 µM; activation: at the top concentration", "description": "The overall goal of this project was to develop a novel assay for discovering small molecule ligands for class B1 G protein-coupled receptors (GPCRs). Very few agonists (or inverse agonists) with generally weak activity for this entire group of physiologically important receptors are known to date. To establish proof-of-principle that this critical bottleneck can be overcome with a suitable screening approach, our studies focused on the class B1 receptor for glucagon-like peptide-1 (GLP-1R), a potential therapeutic target for diabetes and neurodegenerative disease.\nThe assay was developed in a \"mix and measure\" format using a cell-based functional readout. Toward this goal, stably transfected HEK293 cell clones were established that co-express (i) a cAMP-responsive luciferase reporter gene, and (ii) GLP-1Rs that upon ligand interaction either stimulate (agonists) or inhibit (inverse agonists) luciferase activity. In different cell lines to be used for screening, expressed GLP-1Rs are specifically optimized for high sensitivity detection of either weak agonists (hypersensitive receptor) or inverse agonists (constitutively active receptor mutant). In addition, control cell lines were developed that express either the cAMP-responsive reporter gene without recombinant GLP-1Rs (enabling initial exclusion of GLP-1R independent effects of candidate probes), or the reporter gene together with wild type GLP-1Rs (for confirmation of probe activity at this receptor), or the reporter gene in combination with the constitutively active orphan receptor GPR119 (enabling initial exclusion of GLP-1R independent inhibitory effects of candidate inverse agonists).\nTo that end, this assay was optimized for 1536-well format and screened against the MLSMR.\nNIH Molecular Libraries Probe Production Network [MLPCN]\nNIH Chemical Genomics Center [NCGC]\nPI Name: Martin Beinborn, Tufts Medical Center\nIn a white solid 1536-well plate, 6 uL of cells are dispensed in DMEM without phenol red, 10% Nu serum, and 1% pen-strep medium. The plates are then incubated for 12 hours at 37 deg C at 5% CO2 before 23 nL of compounds are added. After a 4-6 hr incubation at37 deg C and 5% CO2, 3 uL of detection reagent are added and after a 12 min incubation at RT, a luminescent read is obtained on the ViewLux.", "units": {"activation": "%"}, "values": [{"compound": "O=C(CCCCCN1CCN(c2ccccc2-c2ccccc2)CC1)NC1CCCc2ccccc21", "note": "(stereo not given)", "activation": -1.64}, {"compound": "NC(=S)c1ccc[n+]([C@@H]2O[C@@H](COP(=O)([O-])OP(=O)(O)OC[C@H]3O[C@@H](n4cnc5c(N)ncnc54)[C@H](OP(=O)(O)O)[C@@H]3O)C(O)C2O)c1", "note": "(stereo not given in full)", "activation": 1.45}, {"compound": "NC(CCCP(=O)(O)O)C(=O)O", "note": "(stereo not given)", "activation": 0.625}, {"compound": "Cc1ccc(S(=O)(=O)/C=C/C#N)cc1", "activation": 0.209}, {"compound": "C#C[C@]1(O)CC[C@H]2[C@@H]3CCC4=Cc5oncc5CC4(C)[C@H]3CCC21C", "note": "(stereo not given in full)", "activation": 12.8}, {"compound": "O=[N+]([O-])c1ccc2c(c1)S(=O)(=O)C=C2", "activation": -1.02}, {"compound": "c1cnc2c(c1)ccc1cccnc12", "activation": -1.37}, {"compound": "NCCCCC(=O)O", "activation": -1.36}, {"compound": "COc1ccc(NC(=O)/C=C/c2ccc(Cl)cc2)cc1", "activation": 1.4}, {"compound": "CCCCCCCCCCCCCCCC(=O)NCC(COP(=O)([O-])OCC[N+](C)(C)C)OCC", "note": "(stereo not given)", "activation": 5.2}, {"compound": "O=S(=O)(c1cccc2c(I)cccc12)N1CCCNCC1", "activation": 12.3}, {"compound": "C=CC(N)CCC(=O)O", "note": "(stereo not given)", "activation": 0.871}, {"compound": "C[N+]1(C)C2CC(OC(=O)[C@H](CO)c3ccccc3)CC1C1OC12", "note": "(stereo not given in full)", "activation": -2.05}, {"compound": "CC(C)NCC(O)COc1cccc2ccccc12", "note": "(stereo not given)", "activation": -1.12}, {"compound": "CCCCC#Cc1nc(NC)c2ncn([C@@H]3O[C@H](CO)[C@@H](O)[C@H]3O)c2n1", "activation": 14.3}, {"compound": "O=C1NC(=O)/C(=C/c2ccc3nccnc3c2)S1", "activation": -1.51}, {"compound": "C=CC(C)=C[C@@]1(C)SC(=O)C(C)=C1O", "activation": -1.55}, {"compound": "O=C(/C=C/c1ccc(O)cc1)c1ccc(O)cc1O", "activation": 1.08}, {"compound": "N[C@@H](CC(=O)O)C(=O)O", "activation": 0.676}, {"compound": "COc1cc2nc(N3CCN(C(=O)OCc4ccccc4)C(C(=O)NC(C)(C)C)C3)nc(N)c2cc1OC", "note": "(stereo not given)", "activation": 13.7}, {"compound": "CCCCC/C=C\\CC(O)/C=C/c1cccc(CC(O)CCCCO)n1", "note": "(stereo not given)", "activation": 10.6}, {"compound": "COc1cc2c(CCNC(C)=O)c[nH]c2cc1Cl", "activation": 15.3}, {"compound": "C=CC(=O)c1ccc(CCCCCC)cc1", "activation": -0.437}, {"compound": "N#C/C(=C\\c1ccc(O)c(O)c1)C(=O)NCc1ccccc1", "activation": -1.33}, {"compound": "O=C1/C(=C/c2ccsc2)CC/C1=C\\c1cccs1", "activation": -1.98}, {"compound": "CCCCCCCC/C=C\\CCCCCCCC(=O)NCCO", "activation": 3.59}, {"compound": "CC1OC1P(=O)(O)O", "note": "(stereo not given)", "activation": -1.62}, {"compound": "CC(C)(C=O)Cc1cc(C(C)(C)C)c(O)c(C(C)(C)C)c1", "activation": 0.664}, {"compound": "O=C(Nc1cccc(C(=O)Nc2ccc(S(=O)(=O)O)c3cc(S(=O)(=O)O)cc(S(=O)(=O)O)c23)c1)Nc1cccc(C(=O)Nc2ccc(S(=O)(=O)O)c3cc(S(=O)(=O)O)cc(S(=O)(=O)O)c23)c1", "activation": -1.71}, {"compound": "CC(C)Cc1ccc([C@H](C)C(=O)O)cc1", "activation": -1.73}, {"compound": "N.N.N.N.N.N.N.N.N.N.N.N.N.N.O.O.[Ru+4].[Ru+5].[Ru+5]", "activation": 0.446}, {"compound": "OC[C@H]1O[C@@H](n2cnc3c(NC4CCCC4)ncnc32)[C@H](O)[C@@H]1O", "activation": 20}, {"compound": "O=C1O/C(=C/Br)CCC1c1cccc2ccccc12", "note": "(stereo not given)", "activation": -1.87}, {"compound": "Nc1nc(SCc2ccc([N+](=O)[O-])cc2)c2ncn([C@@H]3O[C@H](CO)[C@@H](O)[C@H]3O)c2n1", "activation": -1.78}, {"compound": "CCOC(=O)C1=C(C)NC(C)=C(C(=O)OCC)C1c1c(F)c(F)c(F)c(F)c1F", "activation": 0.723}, {"compound": "CN1CC(=O)N/C1=N/C(=O)Nc1cccc(Cl)c1", "activation": 1.23}, {"compound": "OCC1O[C@H](O)C(Cl)C(O)C1O", "note": "(stereo not given in full)", "activation": -1.16}, {"compound": "NC[C@H]1O[C@@H](n2cnc3c(N)ncnc32)[C@H](O)[C@@H]1O", "activation": 5.99}, {"compound": "O=c1[nH]c2cc(C(F)(F)F)ccc2n1-c1cc(C(F)(F)F)ccc1O", "activation": -1.86}, {"compound": "CN(C)c1nc(N)c(C(=O)N=C(N)N)nc1Cl", "activation": -0.772}]}]}
